Source: PubChem
Only a selection was taken, and hits are over-represented in it overall.
Dicer inh = human Dicer pre-microRNA cleavage inhibition | Q9UPY3 | cat-ELCCA pre-miR-21 Dicer processing, chemiluminescence; active compounds read high | z-score at 25 µM | 47,000 tested, 6% active; in the data active = z-score above about 3, passing the limit was not always enough;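 note: higher signal means more uncleaved substrate so more Dicer inhibition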
A number is an active result; . = inactive.

SMILES	Dicer inh
Nc1ccc2nc(CCC(=O)O)[nH]c2c1	.
COc1cc(C2Nc3ccccc3NC3=C2C(=O)CC(c2cccs2)C3)cc(Br)c1O (configuration not stated)	4.6
CCOC(=O)C1=C(C)N=C2SCCC(=O)N2C1c1ccccc1Cl (configuration not stated)	.
N#C/C(=C\Nc1ccc(Cl)cn1)S(=O)(=O)c1ccc(Cl)cc1	.
COc1nc(-c2ccc(C)cc2)ccc1-c1noc(C(C)C)n1	.
Cc1ccc(-c2nc(N)sc2-c2ccccc2)cc1	3.1
O=c1[nH]c(=O)n(-c2nc(-c3ccccc3)oc2-c2ccccc2)cc1Cl	.
O=C(O)CCSc1nnc2sc3ccccc3n12	.
CC1=N/C(=C\c2ccc3ccccc3c2)C(=O)O1	.
COc1ccc(-c2nc3n(n2)C(c2ccc(Cl)cc2)C2=C(CCCC2=O)N3)cc1 (configuration not stated)	.
O=C(Nc1ccccc1)Nc1nc(-c2ccc(F)c(F)c2)cs1	.
CCCCNS(=O)(=O)c1cc(-c2nnc3c4ccccc4c(C)nn23)ccc1OC	.
O=S1(=O)Cc2snnc2-c2cc(Cl)ccc21	.
COc1nc(Nc2ccc(C)c(Cl)c2)nc(OC)n1	.
N=c1scc(-c2ccc(Cl)cc2)n1-c1cc(Cl)c(Cl)cc1Cl	.
NC(=O)Cn1cc(C(=O)c2ccco2)c2ccccc21	.
COC(=O)c1ccsc1NC(=O)CN1c2cccc3cccc(c23)S1(=O)=O	.
Cn1c2c(c3ccccc31)/C(=N/OC(=O)c1ccc(C(C)(C)C)cc1)CCC2	.
CC(C)(C)c1cc2nc(C(F)(F)F)cc(NNC(=O)c3ccccc3)n2n1	6.7
CN1C(=O)c2cccc3c(S(=O)(=O)Nc4ccc(C(=O)O)c(O)c4)ccc1c23	.
CCOC(=O)Oc1ccc2c(=O)c(Oc3ccccc3Br)coc2c1	.
Cc1ccc(C2CC(C(F)(F)F)n3ncc(C(=O)N(C)C4CCCCC4)c3N2)cc1 (configuration not stated)	.
COC(=O)[C@H]1O[C@@H](OC(C)=O)[C@H](OC(C)=O)[C@@H](OC(C)=O)[C@@H]1OC(C)=O	.
COc1cc(/C=N/NC(=S)NCCc2ccccc2)cc(OC)c1OC	.
COc1ccccc1C1SCCN1S(=O)(=O)c1ccc(C)cc1C (configuration not stated)	.
SMILES	Dicer inh
O=S(=O)(Nc1ccccc1)c1ccc(-c2ccc(S(=O)(=O)Nc3ccccc3)cc2)cc1	.
CCOC(=O)C1C(=O)NC(N2CCc3ccccc32)=NC1c1ccco1 (configuration not stated)	.
CCCn1c(=O)cc(N)n(-c2ccc(Cl)cc2)c1=O	5.1
O=S(=O)(CCN(Cc1cccs1)S(=O)(=O)c1ccc(Cl)cc1)c1ccc(Cl)cc1	.
CSc1nnc2c(n1)OC(C)Nc1ccccc1-2 (configuration not stated)	.
CC1=NN(c2ccccc2)C(=O)/C1=C1/SC(C(=O)c2ccccc2)=NN1c1ccc(Cl)cc1	.
Cc1cc2n(n1)C(c1ccccc1Cl)Nc1c(C)cccc1-2 (configuration not stated)	5.93
CCOC(=O)Oc1ccc2c(c1)C(C)=CC(C)(C)N2	.
CC(=O)NCc1ccccc1S(=O)c1ccccc1C(=O)O (configuration not stated)	.
O=C(Nc1ccc2oc(-c3cccc(F)c3)nc2c1)c1ccc([N+](=O)[O-])o1	.
CC(C)(C)c1ccc(-c2nc(SCC(=O)c3ccc(Cl)cc3)n[nH]2)cc1	.
Nc1nc(NCc2cccs2)nn1-c1ccccc1	4.27
CC(=O)Cn1cnc2c(sc3nc(C)cc(C)c32)c1=O	.
COc1ccc(C2SCCN2S(=O)(=O)c2cccc(C)c2)cc1 (configuration not stated)	6.16
CCOc1cc(C2C(C#N)=C(N)Oc3n[nH]c(C)c32)ccc1OCc1ccc(Cl)cc1 (configuration not stated)	.
CC(C)(C)c1nc(Sc2ccc(C(F)(F)F)cn2)n[nH]1	.
O=C(CSc1nccc(-c2cccs2)n1)N1CCc2c([nH]c3ccccc23)C1C(F)(F)F (configuration not stated)	3.3
Clc1ccc(C2=Nn3c(CSc4ccccc4)nnc3SC2)cc1	.
CCOC(=O)c1cnc(C(F)(F)F)nc1N/N=C\c1c(Cl)cccc1Cl	.
CN1c2ccccc2C(=O)/C(=C\Nc2ccc(F)c(Cl)c2)S1(=O)=O	.
O=C(N/N=C/c1ccc(Cl)c(Cl)c1)N/N=C/c1ccc(Cl)c(Cl)c1	.
CC1=CCC2C(=O)N(c3ccc(C(=O)O)cc3)C(=O)C2C1 (configuration not stated)	.
COC(=O)C1=C(C)NC2=C(C(=O)CC(c3ccc(OC)c(OC)c3)C2)C1c1ccc(F)cc1 (configuration not stated)	4.5
CCOC(=O)CSc1nc(N2CCOCC2)c2c(c1C#N)CCCC2	.
CC(C)(C)OC(=O)NCCNC(=O)C1CCN(c2nccc(C(F)(F)F)n2)CC1	.
SMILES	Dicer inh
C=CCn1c(=S)sc2c(N(Cc3ccccc3)Cc3ccccc3)ncnc21	.
O=C(CCc1ccccc1)NC1CCSC1=O (configuration not stated)	.
COc1ccc(O)c(C2=NN3C(C2)c2cccc(OC)c2OC3c2cccc(OC)c2OC)c1 (configuration not stated)	.
CCOC(=O)c1sc2nc(C)cc(C)c2c1N	.
COc1ccc(/C=N/NC(=O)N/N=C/c2ccc(OC)c(Br)c2)cc1Br	.
O=C1CC(=O)CC(c2cccc(C(F)(F)F)c2)C1	.
O=C(CSc1n[nH]c(=O)n1C1Cc2ccccc2C1)Nc1ccccc1	.
NS(=O)(=O)c1cccc(C(F)(F)F)c1	.
O=C(O)CCC(=O)NCC(=O)c1ccccc1	.
CC(C)C1CC(CCN2CCOCC2)(c2ccccc2)CCO1 (configuration not stated)	.
CC(Cc1c[nH]c2ccccc12)C(=O)O (configuration not stated)	5
CC1=C(C(=O)OCCc2ccccc2)C(c2ccncc2)C2=C(CCCC2=O)N1 (configuration not stated)	.
Cn1cnc2c(nnn2Cc2ccc(Cl)cc2)c1=O	.
Nc1nonc1-c1nc2ccccc2n1Cc1ccccc1Cl	.
CCC(=O)Nc1sc2c(c1C(=O)Nc1ccccc1Cl)CCC2	4.2
COc1ccc2c(-c3ccc(Cl)cc3)c(C)oc2c1	.
O=C(c1cccnc1)N(c1ccc2oc(=O)sc2c1)S(=O)(=O)c1cccc2cccnc12	4.1
CC1CCN(S(=O)(=O)c2ccc3[nH]c(=O)[nH]c3c2)CC1	.
COc1ccc(CCN2C(=O)C(Oc3ccccc3)C2c2ccc3c(c2)OCO3)cc1 (configuration not stated)	3.4
O=C(Oc1ccc2cc(Br)ccc2c1)c1ccncc1	.
Cc1ccc(S(=O)(=O)N/N=C/c2nccs2)cc1	.
Cc1ccc(C2C=C(c3ccccc3)Nc3nc(NS(=O)(=O)c4ccc(C)cc4)nn32)cc1 (configuration not stated)	3.96
COc1ccc(C2C(C(=O)c3cccs3)=C(O)C(=O)N2c2nncs2)cc1 (configuration not stated)	.
CCC(C)(C)NC(=S)N/N=C/c1ccccc1SC(C)(C)C	.
OC(CN1CCOCC1)Cn1c2ccc(Br)cc2c2cc(Br)cc(Br)c21 (configuration not stated)	.
SMILES	Dicer inh
COC(=O)Cc1nc(NS(=O)(=O)c2cccc(C(F)(F)F)c2)sc1C	.
O=C1CC(c2cccs2)CC2=C1C(c1ccc(Cl)c(F)c1)Nc1ccccc1N2 (configuration not stated)	4.2
COc1ccc(O)c(C2=NN3C(C2)c2ccccc2OC3c2ccc(O)c(OC)c2)c1 (configuration not stated)	.
N#C/C(=C1/SC=C(c2ccccc2)N1c1ccccc1)c1nc2ccccc2[nH]1	.
NNC(=O)c1[nH]ncc1-c1ccc(Cl)cc1Cl	.
Nc1c(Cl)cc(-c2noc(-c3cccs3)n2)cc1Cl	.
COc1ccc(S(=O)(=O)N=S2CCN(c3ncc(C(F)(F)F)cc3Cl)CC2)cc1	.
CN(C)c1ccc(CNc2nc3ccccc3n2CCN2CCCCC2)cc1	.
O=C(CN1C(=O)c2cccc3cccc1c23)N1CCN(c2ccc(F)cc2)CC1	.
